target: PKLR; assay: pooled miR-30 sensor sort-seq; sequence = guide strand; settings: shRNA
Further: reference of the scale not given here.

| Sequence | sensor-assay potency score (higher = more potent) |
| --- | --- |
| TAATTGGACACAGACTTTCAGG | -0.61 |
| AATCATCATCTTCTGAGCCAGG | -0.988 |
| TCAATTTTGCTGATGATCTTGA | 0.666 |
| ATGCTCTCCAGCATCTGTGTGG | -1.11 |
| TTGATCATCTCCTTGAGGCGCT | 1.07 |
| TCGTGGTTCTCAATTTTGCTGA | -0.424 |
| ATGGACTTTGCTAAGTCTCTTT | -0.987 |
| TTGCTGATGATCTTGATGCCGT | -0.495 |
| TGTGGCACAGACAACAGGCTTG | -0.0127 |

target: PLA2G4A; assay: as above; settings: shRNA

| Sequence | sensor-assay potency score (higher = more potent) |
| --- | --- |
| TTGTCTGAAAGTCTTCTCCTGA | 0.182 |
| TGATTCATCATCACTGTCCGAG | 0.0963 |
| TAGTCAGTGAATAACATTCATA | -0.999 |
| TACAAGGTTGACATATACCAGG | -0.86 |
| TATCACATCAATGTTGTTCAGA | 0.0915 |
| TAAAGCTGAATCACTCACCAAG | -0.42 |
| TATCTTTTAACTTTCTGTGGTG | -0.296 |
| TTTGATAGTCACTTCCAGCATC | -0.254 |
| TTTGCTTCCAAATAAGTCGGGA | 0.33 |
| TAGTTCTTCATTAATCTCCTCT | 0.214 |
| TTTAAAGACATAGCACTCCTTC | -0.0879 |
| TTCTTCATTAATCTCCTCTGGC | -0.109 |

target: PLA2G4F; assay: as above; settings: shRNA

| Sequence | sensor-assay potency score (higher = more potent) |
| --- | --- |
| TCGTCTGTGATATTCACACTGC | -0.569 |
| TTTGTCGCTCCACACCTGGGGC | -1.27 |
| TTCTTGATAGCAGTGCATCCAG | -0.546 |
| TTGGCCACTATCCTAGTCTGGG | -0.525 |
| TTGCAGGTAACAGATCCGGGGT | -0.679 |
| TAGTACTGTAGCCGCTCCGTGG | -1.01 |
| TAGAGTGTGGAGATGCACCAGG | -0.214 |
| TTGTTCTTGATAGCAGTGCATC | -1.66 |
| TTGTTCAGGACGTTGTATCGAC | 0.0752 |
| TTGCACATAGCAGTCGGCTTTG | -0.794 |
| TGAACTCGCACCACTCTGCAAA | -0.822 |
| TATATTTGCATGATGTGGCCAC | 0.329 |

target: PLA2R1; assay: as above; settings: shRNA

| Sequence | sensor-assay potency score (higher = more potent) |
| --- | --- |
| TTTCTGAGCACAACTCTGGGTG | -0.349 |
| TTGAGCATTCAACCAAACCATC | -1.81 |
| TAATGCACTGTTATCAGCCTGA | 0.301 |
| TAAAAGATTAGAACCTTCCTTT | 0.786 |
| TATCACAACCTACTTCTGCAGA | -0.52 |
| TAGTATCACAACCTACTTCTGC | -0.635 |
| TTTTTCACTATGAAATACCTTG | -0.37 |
